From PubChem BioAssay
Only some compounds are listed: those with a hit (about 19% of all), similar ones and a draw of the others.
HepG2 viability = qHTS for Inhibitors of TGF-b: Cytotox Counterscreen; HepG2 CAGA-GFP viability, ATP luminescence, 18 h; AID 588856, 2011; Potency, µM (top dose mostly 46.1 µM), without a hit: at the top dose activity change, negative = cytotoxicity, most hits filed as cytotoxic; 0.76% of 410,000 active; note: potency is the fitted concentration of half-maximal effect
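HepG2 CAGA-GFP cells (1000/well, DMEM with 1% FBS) received compound, then TGF-beta at 500 pg/mL final, and were incubated 18 hours at 37 degrees C. Viability was read by CellTiter-Glo luminescence. Media-only wells were set as complete cell-killing and DMSO as no toxicity.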
ASM inhibitor = Inhibitors of Secretory Acid Sphingomyelinase (S-ASM): qHTS | placental ASM, HMU-PC fluorogenic substrate, 60 min | AID 504937, 2011 | 0.006% of 340,000 active | Potency, µM (series often up to 57.5 µM), for inactives: top-dose activity change, negative = inhibition, hits mostly inhibitors; note: potency is the fitted concentration of half-maximal effect
Target sequence (P17405 47-631 limits assumed): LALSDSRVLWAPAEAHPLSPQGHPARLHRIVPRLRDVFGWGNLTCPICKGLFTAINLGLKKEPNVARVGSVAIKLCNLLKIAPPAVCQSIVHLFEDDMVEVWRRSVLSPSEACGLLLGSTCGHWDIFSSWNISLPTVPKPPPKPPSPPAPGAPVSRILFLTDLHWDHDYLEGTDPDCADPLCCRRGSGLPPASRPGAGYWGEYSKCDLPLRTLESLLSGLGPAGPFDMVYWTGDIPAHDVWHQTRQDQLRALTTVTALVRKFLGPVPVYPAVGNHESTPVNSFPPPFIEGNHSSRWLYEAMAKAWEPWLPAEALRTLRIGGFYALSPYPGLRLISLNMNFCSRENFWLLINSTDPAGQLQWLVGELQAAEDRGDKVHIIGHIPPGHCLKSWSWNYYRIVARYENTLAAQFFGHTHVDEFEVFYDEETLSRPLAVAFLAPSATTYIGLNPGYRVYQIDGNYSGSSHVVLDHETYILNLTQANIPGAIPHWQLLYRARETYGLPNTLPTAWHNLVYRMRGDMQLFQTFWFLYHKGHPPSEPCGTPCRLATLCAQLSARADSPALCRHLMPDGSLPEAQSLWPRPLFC
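qHTS format. ASM enzyme prepared from human placenta hydrolyses the fluorogenic substrate HMU-PC0 (9 uM final) over 60 min at 37 °C after a 10 min compound preincubation.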
TDP1 cell CPT = qHTS for Inhibitors of human tyrosyl-DNA phosphodiesterase 1 (TDP1): qHTS in cells in presence of CPT; chicken DT40 Tdp1-/-;hTDP1 cells + 20 nM CPT, ATP luminescence, 48 h; Potency, µM (doses to about 46.2 µM), for inactives: top-dose activity change, negative = growth inhibition, actives largely listed as inhibitors; 12% of 420,000 active; note: potency is the fitted concentration of half-maximal effect; % is set by controls: 0 for no effect and ±100 for the full control effect; nearly all actives have a fitted effect of over 55% in size
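Chicken DT40 Tdp1-/- cells stably complemented with human TDP1 were seeded at 400 cells/well in medium containing 20 nM camptothecin, exposed to pin-transferred compounds, and grown at 37 °C for at least 48 hr. Viability was read as ATP luminescence.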
IL1B secr inh = qHTS for Inhibitors of Inflammasome Signaling: IL-1-beta AlphaLISA Primary Screen | THP-1 LPS/ATP IL-1B secretion, AlphaLISA, 16 h; hits give low values | activity change, % at 57.5 µM | 4.7% of 360,000 active | AID 743279, 2014; in the data active = activity change below about -50%; inconclusive = mostly about -30% to -49%; note: % is set by controls: 0 for no effect and ±100 for the full control effect
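THP-1 cells pretreated 1 hr with compounds (up to 57.5 uM final), then stimulated with LPS (250 ng/mL final) plus ATP (1.25 mM final); secreted IL-1B measured by AlphaLISA after 16 hr, decreased signal indicating inhibition.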
TGFb inhibitor = qHTS for Inhibitors of TGF-b | AID 588855, 2011 | HepG2 CAGA-GFP TGF-b/SMAD3 reporter, GFP fluorescence, 18 h; TGF-beta stimulated, 500 pg/mL final | Potency, µM (top dose mostly 46.1 µM), without a hit: at the top dose activity, negative = inhibition, usual class: inhibitors | 1.2% of 410,000 active; note: potency is the fitted concentration of half-maximal effect; % is set by controls: 0 for no effect and ±100 for the full control effect; nearly all actives have a fitted effect of over 65% in size
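HEPG2 CAGA-GFP reporter cells (1000/well, DMEM with 1% FBS) received compounds, then recombinant TGF-beta at 500 pg/mL final for 18 hours at 37 degrees C. Per-cell GFP summed per well was normalised to unstimulated and stimulated DMSO controls before curve fitting.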
TDP1 cell noCPT = qHTS for Inhibitors of human tyrosyl-DNA phosphodiesterase 1 (TDP1): qHTS in cells in absence of CPT. DT40 Tdp1-/- hTDP1 cells, no CPT, ATP luminescence, 48 h. Potency, µM (top dose mostly 46.2 µM), for inactives: at the top dose activity change, negative = growth inhibition, actives largely listed as inhibitors. 15% of 420,000 active; note: potency is the fitted concentration of half-maximal effect; % is set by controls: 0 for no effect and ±100 for the full control effect; nearly all actives have a fitted effect of over 55% in size
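Compound effects on proliferation are scored in DT40 Tdp1-/-;hTDP1 cells in the absence of CPT. ATP levels (CellTiter-Glo luminescence) are recorded after a ≥48 hr, 37 °C incubation.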
* = called active by the depositor. Unless noted, calls come from the whole dose curve; as a rule, active = well fitted curve in the direction sought with a large enough effect; inconclusive = small, poorly fitted or top-dose-only effect, or another doubt; inactive = no such curve, though single readings can be large; an effect the other way counts as inactive or inconclusive.

For N#CC(C#N)=NNc1ccc(-n2ccc(C(F)(F)F)n2)cc1 the results were HepG2 viability -45%, ASM inhibitor -12%, TDP1 cell CPT 2.3µM*, IL1B secr inh -83*, TGFb inhibitor 3.2µM* and TDP1 cell noCPT 1.6µM*.
For CN(CC=CCN(C)P(=S)(N1CC1)N1CC1)P(=S)(N1CC1)N1CC1 the results were HepG2 viability -11%, ASM inhibitor 1%, TDP1 cell CPT 1.6µM*, IL1B secr inh 8, TGFb inhibitor 9% and TDP1 cell noCPT 1.8µM*.
For O=C1NC(=O)C2(Cc3ccccc3N3CCCC32)C(=O)N1Cc1ccccc1 (stereo unspecified) the results were HepG2 viability -14%, ASM inhibitor 63%, TDP1 cell CPT inconclusive, IL1B secr inh 19, TGFb inhibitor 4% and TDP1 cell noCPT 23µM*.
For CC(C)[C@H]1C(=O)O[C@H](C(C)C)C(=O)N(C)[C@@H](C(C)C)C(=O)O[C@H](C(C)C)C(=O)N(C)[C@@H](C(C)C)C(=O)O[C@H](C(C)C)C(=O)N1C the results were HepG2 viability -38%, ASM inhibitor -11%, TDP1 cell CPT 3.3µM*, IL1B secr inh -8, TGFb inhibitor 5.6µM* and TDP1 cell noCPT 4.1µM*.
Screening COC(=O)C1=C(c2ccc(OC(F)(F)F)cc2)C[C@@H]2CC[C@H]1N2C(=O)NCc1cc(C)oc1C(F)(F)F returned HepG2 viability -16%, ASM inhibitor -11%, TDP1 cell CPT inconclusive, IL1B secr inh 16, TGFb inhibitor inconclusive and TDP1 cell noCPT 21µM*.
Screening CC(C)(C)OC(=O)NCc1ccc(CNC(=O)c2nc[nH]c2C(=O)NCc2ccc(CNC(=O)OC(C)(C)C)cc2)cc1 returned HepG2 viability -3%, ASM inhibitor -4%, TDP1 cell CPT 15µM*, IL1B secr inh 6, TGFb inhibitor -28% and TDP1 cell noCPT 21µM*.
Screening O=C1NCN(c2ccccc2)C12CCN(C(c1cccs1)c1nnnn1C1CCCC1)CC2 (stereo unspecified) returned HepG2 viability -5%, TDP1 cell CPT inconclusive, IL1B secr inh -12, TGFb inhibitor inconclusive and TDP1 cell noCPT inconclusive.
CC(=O)OC1N=C(c2ccccc2Cl)c2cc(Br)ccc2NC1=O (stereo unspecified) was read as HepG2 viability -22%, ASM inhibitor -2%, TDP1 cell CPT inconclusive, IL1B secr inh -71*, TGFb inhibitor 11% and TDP1 cell noCPT inconclusive.
COc1ccc(C2CN(C)CC2C(=O)c2ccc(F)cc2)cc1Cl (stereo unspecified) was read as HepG2 viability -16%, ASM inhibitor -1%, TDP1 cell CPT -14%, IL1B secr inh -58*, TGFb inhibitor -14% and TDP1 cell noCPT 21µM*.
Screening CCOC(=O)c1ccc(NC(=O)Nc2cc3c(cc2N2CCCCC2)n(CC)c(=O)n3CC)cc1 returned HepG2 viability -2%, TDP1 cell CPT 12µM*, TGFb inhibitor inconclusive and TDP1 cell noCPT 10µM*.
CC(C)[C@@H]1CN[C@H](C(=O)O)[C@@H]1CC(=O)O was read as TDP1 cell CPT -1% and TDP1 cell noCPT -16%.
O=C(COC(=O)c1cccc(NC(=O)c2ccc(Br)cc2)c1)c1ccc(Br)cc1 was read as HepG2 viability -11%, TDP1 cell CPT inconclusive, TGFb inhibitor -16% and TDP1 cell noCPT inconclusive.
OCC1OC(n2cnc3c(Cl)ncnc32)C(O)C1O (stereo unspecified) was read as TDP1 cell CPT 9.2µM* and TDP1 cell noCPT 4.6µM*.
For CC1CCN2c3nc4ccccn4c(=O)c3CC3(C(=O)N(C)C(=O)N(C)C3=O)C2C1 (stereo unspecified) the results were HepG2 viability -2%, ASM inhibitor 12%, TDP1 cell CPT 2%, IL1B secr inh 19, TGFb inhibitor 2% and TDP1 cell noCPT -9%.
O=C(CSc1nc2c([nH]c3ccccc32)c(=O)n1-c1ccccc1)c1ccccc1 was read as HepG2 viability -16%, TDP1 cell CPT inconclusive, TGFb inhibitor -5% and TDP1 cell noCPT inconclusive.
`Cc1ccc2c(c1)CC1(CN2C)C(=O)NC(=O)N(c2cc(C)ccc2C)C1=O` (stereo unspecified) gave HepG2 viability 8%, ASM inhibitor -1%, TDP1 cell CPT -15%, IL1B secr inh 19, TGFb inhibitor 4% and TDP1 cell noCPT -16%.
Cc1cccnc1-n1c(-c2ccco2)nc2ccccc2c1=O was read as HepG2 viability 4%, ASM inhibitor 2%, TDP1 cell CPT -28%, IL1B secr inh 21, TGFb inhibitor -28% and TDP1 cell noCPT inconclusive.
`O=C1NCCN(Cc2cccc(Oc3ccccc3)c2)C1CC(=O)N1CCCCC1` (stereo unspecified) gave HepG2 viability -26%, ASM inhibitor 37%, TDP1 cell CPT 5%, IL1B secr inh -4, TGFb inhibitor inconclusive and TDP1 cell noCPT -24%.
For COc1cccc(C(c2nnnn2Cc2ccccc2)N2CCC3(CC2)C(=O)NCN3c2ccccc2)c1OC (stereo unspecified) the results were HepG2 viability 6%, TDP1 cell CPT inconclusive, IL1B secr inh inconclusive, TGFb inhibitor inconclusive and TDP1 cell noCPT inconclusive.
For COc1c(C)cc(C(=O)C2CCCN(Cc3cccc(O)c3)C2)cc1C (stereo unspecified) the results were HepG2 viability -34%, ASM inhibitor 1%, TDP1 cell CPT inconclusive, IL1B secr inh 24, TGFb inhibitor -2% and TDP1 cell noCPT inconclusive.
C[C@]12O[C@H](C[C@]1(O)CO)n1c3ccccc3c3c4c(c5c6ccccc6n2c5c31)CNC4=O was read as TDP1 cell CPT 0.3µM* and TDP1 cell noCPT 0.38µM*.
`O=C1NCN(c2ccccc2)C12CCN(C(c1ccccc1OC(F)(F)F)c1nnnn1C1CCCCC1)CC2` (stereo unspecified) gave HepG2 viability -44%, TDP1 cell CPT inconclusive, IL1B secr inh 19, TGFb inhibitor inconclusive and TDP1 cell noCPT inconclusive.
